Shown are actives, neighbours in structure and some others; about 6.4% of the full set was active somewhere.
KinaseGlo FLuc: counter-screen: inhibitors of Kinase-Glo firefly luciferase; AID 1379; Kinase-Glo luciferase, ATP luminescence, 8 min; Potency, µM (series often up to 38.3 µM), most hits filed as inhibitors; 200,000 tested, 0.28% active; also: nearly all actives have a fitted effect of over 60% in size
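Kinase-Glo luciferase light output from ATP and luciferin was measured with 10 uM ATP, within the enzyme's linear range. Buffer: 50 mM imidazole pH 7.2, 50 mM KCl, 7 mM MgCl2, 0.01% Tween 20, 0.05% BSA; luminescence read after 8 min at ambient temperature.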
RORgamma inh: ROR gamma (mouse) transcription inhibition; 310,000 tested, 5.4% active; P51450; Potency, µM (series often up to 53.6 µM), most hits filed as inhibitors; Drosophila S2 Gal4-RORgamma UAS-luciferase reporter, 20 h; also: nearly all actives have a fitted effect of over 60% in size
Target sequence (P51450 whole entry, looked up, the tested form may be a part): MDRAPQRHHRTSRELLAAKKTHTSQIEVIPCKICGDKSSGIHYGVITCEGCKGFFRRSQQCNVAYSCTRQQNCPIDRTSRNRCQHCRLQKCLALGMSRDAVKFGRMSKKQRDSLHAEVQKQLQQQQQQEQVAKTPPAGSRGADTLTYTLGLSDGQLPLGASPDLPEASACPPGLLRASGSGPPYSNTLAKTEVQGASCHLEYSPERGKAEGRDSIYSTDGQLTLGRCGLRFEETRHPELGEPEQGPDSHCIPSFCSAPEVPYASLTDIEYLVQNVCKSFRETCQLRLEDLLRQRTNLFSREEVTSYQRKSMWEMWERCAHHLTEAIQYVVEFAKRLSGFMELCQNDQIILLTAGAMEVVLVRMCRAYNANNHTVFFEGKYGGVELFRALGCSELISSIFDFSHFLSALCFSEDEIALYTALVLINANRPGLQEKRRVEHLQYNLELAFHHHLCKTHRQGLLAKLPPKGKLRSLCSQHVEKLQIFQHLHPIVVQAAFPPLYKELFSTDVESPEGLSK
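In this cell-based reporter format, copper sulfate (700 uM final) drives Gal4–ROR gamma fusion expression from a metallothionein promoter in Drosophila Schneider cells; compounds preincubated 1 hr, reporter read after 20 hr at ambient temperature.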
VP16 counter: counter-screen for ROR gamma inhibitors: Gal4-VP16 reporter | Drosophila S2 Gal4-VP16 UAS-luciferase, luminescence, 20 h | Potency, µM (highest dose often 53.6 µM), usual class: inhibitors | 310,000 tested, 3.5% active;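 also: Gal4-VP16 expression switched on by copper sulfate through the metallothionein promoter; nearly all actives have a fitted effect of over 50% in size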
A number is an active result; ! = not confirmed by another sample; [ ] = dose if it differs, or a comment. Calls follow the shape of the dose curve; as a rule, active = well fitted curve in the direction sought with a large enough effect; inconclusive = small, poorly fitted or top-dose-only effect, or another doubt; inactive = no such curve, though single readings can be large; an effect the other way counts as inactive or inconclusive.

Results for c1ccc(CCCN2CCN(CCOC(c3ccccc3)c3ccccc3)CC2)cc1 ?
KinaseGlo FLuc: inactive; RORgamma inh: 32µM; VP16 counter: inconclusive

What do the screens show for `Cc1ccc(CN2C3CCCC2CC(NC(=S)NCc2ccccc2)C3)cc1` (centres undefined)?
RORgamma inh: 2.8µM; VP16 counter: 18µM

Results for CCCN(CCC)[C@@H]1CCc2c(OC)cccc2[C@@H]1C ?
KinaseGlo FLuc: inactive; RORgamma inh: inactive; VP16 counter: inactive

How did Cc1ccc(NC(=S)NC2CC3CCC(C2)N3Cc2ccco2)cc1C (centres undefined) do in these assays?
KinaseGlo FLuc: inactive; RORgamma inh: 14µM; VP16 counter: inactive

Results for CNC(=S)NC1CC2CCCC(C1)N2CC(C)C (centres undefined) ?
KinaseGlo FLuc: inactive; RORgamma inh: inactive; VP16 counter: inactive

What do the screens show for `BrC(Br)Br`?
RORgamma inh: inactive; VP16 counter: inactive

Results for CC(=O)O[C@@H]1C[C@@]2(C)C(c3ccoc3)C[C@H]3O[C@]32[C@]2(C)C(=O)C(O)=C3C(C)(C)C(=O)C=C[C@]3(C)C12 (some centres undefined) ?
KinaseGlo FLuc: inactive; RORgamma inh: inconclusive; VP16 counter: 13µM

Results for O=C(Nc1ccc(Cl)cc1)N1CC2CC(C1)c1cccc(=O)n1C2 (centres undefined) ?
RORgamma inh: inactive; VP16 counter: inactive

How did N#CC(=Cc1ccc(O)c(O)c1)C(N)=S do in these assays?
KinaseGlo FLuc: inactive

What do the screens show for `C/C=C(\C)C(=O)OC1C(C)=C2C(C1OC(=O)CCCCC)C(C)(OC(C)=O)CC(OC(=O)CCC)C1(O)C2OC(=O)C1(C)O` (centres undefined)?
RORgamma inh: inconclusive; VP16 counter: 18µM

Results for C=C(C)[C@]12C[C@@H](C)[C@@]34OC(Cc5ccccc5)(O[C@@H]1[C@@H]3C=C(COC(=O)Cc1cc(I)c(O)c(OC)c1)C[C@]1(O)C(=O)C(C)=C[C@@H]41)O2 ?
KinaseGlo FLuc: inactive; RORgamma inh: inactive; VP16 counter: inactive

Results for CSc1ncc(CN2CCCC(C(=O)c3cccc(Cl)c3)C2)cn1 (centres undefined) ?
KinaseGlo FLuc: inactive; RORgamma inh: inactive; VP16 counter: inactive

Results for CCCCCC[C@H]1C(=O)O[C@H](C)[C@H](NC(=O)c2cccc(NC=O)c2O)C(=O)O[C@@H](C)[C@@H]1OC(=O)CC(C)C ?
KinaseGlo FLuc: inactive; RORgamma inh: inconclusive; VP16 counter: inactive

What do the screens show for `COC(=O)C[C@]1(C(=O)OC)CN(C#N)N(c2ccc(Cl)cc2)C12c1ccccc1-c1ccccc12`?
KinaseGlo FLuc: inactive; RORgamma inh: 5.6µM; VP16 counter: 3.2µM

Results for N=C(N)n1cc(/C=N\N=C(N)N)cn1 ?
KinaseGlo FLuc: inactive[7.66 µM]

What do the screens show for `CCCCn1cc[n+](C)c1`?
RORgamma inh: inconclusive; VP16 counter: inactive

What do the screens show for `Nc1nc(=S)c2ncn([C@H]3O[C@@H](CO)[C@@H](O)[C@@H]3O)c2[nH]1`?
KinaseGlo FLuc: inactive; RORgamma inh: inactive; VP16 counter: inactive

What do the screens show for `COc1ccc2c(c1)[C@@]13CCCCC1[C@@H](C2)N(C)CC3` (some centres undefined)?
KinaseGlo FLuc: inactive; RORgamma inh: inactive; VP16 counter: inactive

Results for O=C(NC(=S)N1C[C@H]2C[C@H](C1)c1cccc(=O)n1C2)c1ccc(Cl)cc1 ?
RORgamma inh: 4.5µM; VP16 counter: inconclusive

How did COc1cc(C(=O)NC(=S)N2C[C@H]3C[C@H](C2)c2cccc(=O)n2C3)cc(OC)c1OC do in these assays?
RORgamma inh: inactive; VP16 counter: inactive

How did O=C1C(Cl)=C(Cl)C(=O)C(Cl)=C1Cl do in these assays?
KinaseGlo FLuc: inactive; RORgamma inh: 4.5µM; VP16 counter: inconclusive

How did CN(C)C(=O)Oc1ccc(OC(=O)N(C)C)cc1 do in these assays?
KinaseGlo FLuc: inactive; RORgamma inh: inactive; VP16 counter: inactive

How did CN1CCN(c2ncc3ncc(=O)n(C)c3n2)CC1 do in these assays?
RORgamma inh: inactive; VP16 counter: inactive

How did Fc1ccc(C(OCCN2CCCC2)c2ccc(F)cc2)cc1 do in these assays?
KinaseGlo FLuc: inactive; RORgamma inh: inactive; VP16 counter: inactive

Results for CC(C)CC(=O)C[C@H](O)C(Cl)(Cl)Cl ?
KinaseGlo FLuc: inactive[7.66 µM]

How did O=C(O)[C@@H](Br)[C@H](Br)C(=O)O do in these assays?
KinaseGlo FLuc: inactive[7.66 µM]

How did CC(C)CN1CC[C@@]2(CCCN(C(=O)Oc3ccccc3)C2)C1 do in these assays?
KinaseGlo FLuc: inactive; RORgamma inh: inactive; VP16 counter: inactive

Results for COC(=O)[C@@H]1[C@@H](C(=O)OC)C2(c3ccccc3-c3ccccc32)N(c2ccc(Cl)cc2)N1C#N ?
KinaseGlo FLuc: inactive; RORgamma inh: inconclusive; VP16 counter: 4.5µM

What do the screens show for `O=C(/C=C/c1ccccc1)C1C(=O)c2ccccc2C1=O`?
KinaseGlo FLuc: inactive; RORgamma inh: inconclusive; VP16 counter: 8.9µM

Results for Cc1ccc2c(c1)c(C1=c3ccccc3=NC1=O)c(O)n2C ?
RORgamma inh: 7.1µM; VP16 counter: 3.5µM

Results for FC(F)(F)c1ccc(Cl)cc1 ?
RORgamma inh: inactive; VP16 counter: inactive

What do the screens show for `CC(C)[C@]1(O)[C@@H](OC(=O)c2ccc[nH]2)[C@]2(O)[C@@]3(C)C[C@@]4(O)O[C@@]5([C@H](O)[C@@H](C)CC[C@]35O)[C@]2(O)[C@]41C`?
KinaseGlo FLuc: inactive[7.66 µM]

What do the screens show for `C=CCc1c(C)[nH]c(=S)c(C#N)c1C`?
KinaseGlo FLuc: inactive; RORgamma inh: 6.3µM; VP16 counter: inconclusive

What do the screens show for `C=C1C([C@@]2(C)C(OC(C)=O)CC(=O)O[C@@](C)(COC(C)=O)C2CC(=O)OC)C(OC=O)C(OC(=O)C(OC(C)=O)C(C)CC)[C@]2(C)C(c3ccoc3)CC(=O)C12O` (some centres undefined)?
KinaseGlo FLuc: inactive; RORgamma inh: inactive; VP16 counter: inactive

How did S=C=Nc1ccccn1 do in these assays?
KinaseGlo FLuc: inactive; RORgamma inh: 5µM; VP16 counter: inconclusive

Results for C[C@@H](Cc1ccc(Cl)cc1Cl)NO ?
KinaseGlo FLuc: inactive[7.66 µM]

How did COP(=S)(OC)Oc1ccc(Sc2ccc(OP(=S)(OC)OC)cc2)cc1 do in these assays?
RORgamma inh: inactive; VP16 counter: inconclusive

Results for CC(C)=CCCC1(C)C=Cc2c(O)c3c(c(CC=C(C)C)c2O1)OC12C(CC4CC1C(C)(C)OC2(C/C=C(/C)C(=O)O)C4O)C3=O (centres undefined) ?
KinaseGlo FLuc: inactive; RORgamma inh: inactive; VP16 counter: inactive

What do the screens show for `Fc1ccc(C(OCCN2CCN(CCCc3ccccc3)CC2)c2ccc(F)cc2)cc1`?
KinaseGlo FLuc: inactive; RORgamma inh: 28µM!; VP16 counter: 32µM!

What do the screens show for `COc1ccc(OC)c(N2C(=O)NC(=O)/C(=C\c3ccc([N+](=O)[O-])s3)C2=O)c1`?
KinaseGlo FLuc: inactive; RORgamma inh: 6.3µM; VP16 counter: inconclusive

How did CC1(C)C2C[C@@H](O)[C@]3(C)C(CC[C@@]4(C)[C@H](c5ccoc5)C[C@H]5O[C@]543)[C@@]2(C)[C@@H](O)C[C@H]1O (some centres undefined) do in these assays?
KinaseGlo FLuc: inactive; RORgamma inh: inactive; VP16 counter: inactive

How did C=C1[C@@H]2C[C@]3(C(CC2=O)[C@]24C5C[C@H]3[C@H]2N(CC)C[C@]5(C)CC[C@@H]4O)[C@@H]1O (some centres undefined) do in these assays?
RORgamma inh: inactive; VP16 counter: inactive

Results for O=C(N[C@@H]1CN2CCC1CC2)c1cc(Cl)cc2[nH]cnc12 ?
RORgamma inh: inactive; VP16 counter: inactive

Results for CCOC(=O)N1CCN(C(=O)c2ccc3c(=O)n(CCC4=CCCCC4)c(=S)[nH]c3c2)CC1 ?
KinaseGlo FLuc: inactive; RORgamma inh: inactive; VP16 counter: 14µM

Bioassay records (PubChem BioAssay)
